# This is part of a sample that, as a whole, favours compounds with a hit. Of some 83,000 tested, about 20% had one in any assay.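 The test compound was applied at a single concentration to cells in 96-well plates for 48 hours, and percent growth was recorded.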 Values without a mark were called inactive. Calls of active or inactive are those of the source. Rule for the calls: active = growth percent below 10; inactive = the rest.
# Experiments:
# Experiment in all cases: NCI-60 one-dose screen, 48 h (100 = growth as untreated, 0 = no growth, -100 = all killed)
# Conditions in all cases: 10 µM unless noted
# SR leukemia = test system: SR leukemia
# RPMI-8226 leukemia = test system: RPMI-8226 leukemia
# OVCAR-8 ovarian = test system: OVCAR-8 ovarian
# OVCAR-5 ovarian = test system: OVCAR-5 ovarian
# OVCAR-4 ovarian = test system: OVCAR-4 ovarian
# SK-OV-3 ovarian = test system: SK-OV-3 ovarian
# IGROV1 ovarian = test system: IGROV1 ovarian
# OVCAR-3 ovarian = test system: OVCAR-3 ovarian
# HS 578T breast = test system: HS 578T breast
# NCI/ADR-RES ovarian = test system: NCI/ADR-RES ovarian
Compound,growth (SR leukemia),growth (RPMI-8226 leukemia),growth (OVCAR-8 ovarian),growth (OVCAR-5 ovarian),growth (OVCAR-4 ovarian),growth (SK-OV-3 ovarian),growth (IGROV1 ovarian),growth (OVCAR-3 ovarian),growth (HS 578T breast),growth (NCI/ADR-RES ovarian)
COC(=O)c1c(C)c2n(c1C)C(=O)C(c1ccccc1)=C2,102%,88.5%,79.2%,68.9%,71.2%,80.8%,-8.44% (active),104%,103%,86.8%
COc1cc2ncnc(Nc3ccc(F)c(Cl)c3)c2cc1OCC(=O)N1CCN(c2ccccc2)CC1,84.4%,83.6%,93.5%,75%,85.7%,96%,48.9%,87.8%,93.9%,80.5%
COc1ccc(/C=C/C(=O)c2ccc(Nc3ccnc4cc(Cl)ccc34)cc2)cc1,-72.4% (active),-32% (active),97.9%,89.2%,96.6%,111%,93.7%,118%,106%,83.6%
CSc1nc2ncc([N+](=O)[O-])c(=O)n2[nH]1,107%,107%,104%,106%,102%,113%,105%,113%,103%,101%
Cc1ccc2c(c1)=C/C(=C\c1cc(-c3ccccc3)oc1O)C(=O)N=2,101%,94.2%,104%,97.9%,105%,111%,111%,96.5%,106%,98.4%
CN(C)CC(C)(C)C(=O)/C=C/c1ccccc1,-16.5% [25 µM] (active),-23.4% [25 µM] (active),-47.1% [25 µM] (active),-12% [25 µM] (active),-19.5% [25 µM] (active),-20.1% [25 µM] (active),-16.7% [25 µM] (active),-18.5% [25 µM] (active),-2.87% [25 µM] (active),-9% [25 µM] (active)
Nc1ncnc2c1c(-c1cccc(Cl)c1)nn2CC(=O)N1CCOCC1,116%,108%,102%,101%,96.6%,109%,99.2%,106%,103%,103%
C#CCNC(=O)[C@H](CC)[C@H]1CC[C@H](C)[C@H]([C@@H](C)[C@H](O)[C@H](C)C(=O)[C@H](CC)C2O[C@]3(C=CC(=O)[C@]4(CC[C@@](C)([C@H]5CC[C@](O)(CC)[C@H](C)O5)O4)O3)[C@H](C)C[C@@H]2C)O1 (stereo not given in full),13.5%,25.3%,66.8%,68.7%,13.9%,68.2%,48.5%,-23.5% (active),35%,14.7%
Nc1nc(N)c(-c2ccc(Cl)c(Cl)c2)c(CBr)n1,62.1%,80.2%,75.6%,55.3%,107%,99%,47.5%,106%,91.9%,58.2%
O=C(O)c1ccc(-n2cc(/C=N/Nc3ccccc3)c(-c3ccc(F)cc3F)n2)cc1,72%,50%,53.3%,57.6%,80.4%,89.1%,52.6%,62.3%,68.6%,56.7%
C=C1C(=O)O[C@H]2[C@H]1CC/C(COC(=O)/C=C\C(=O)NCc1ccc(Cn3c(=O)sn(CCI)c3=O)cc1)=C\CC[C@@]1(C)O[C@@H]21,2.49% (active),22.4%,58.3%,77.7%,48.3%,133%,3.61% (active),10.4%,89.3%,98%
CN(/C(N)=N/N=C/c1c2ccccc2cc2ccccc12)C1CCCCC1,0.552% (active),2.66% (active),56.3%,78.8%,27.6%,66%,40.3%,58.8%,66.6%,45%
CCOCCNC1=C(Cl)C(=O)c2ccccc2C1=O,89.3%,90.4%,106%,120%,107%,108%,112%,101%,91.9%,103%
CC1(C)CC(=O)C2=C(C1)N(c1ccc(OC(F)(F)F)cc1)C(N)=C(C#N)C2c1ccc(Br)cc1F (stereo not given),76%,100%,35.8%,87.2%,54.9%,61.2%,63.2%,58%,23.7%,35.3%
CC1=C([Se]CC(OC(=O)CC[Se]c2ccccc2)C(=O)NC(C)(C)C)C(=O)c2ccccc2C1=O (stereo not given),-27.7% (active),14.8%,-82% (active),-63.1% (active),-83.6% (active),-98.3% (active),-19.2% (active),-95.9% (active),-19.1% (active),-36.3% (active)
Nc1n[nH]c2ccc([C@H]3[C@@H]4C5CCC(C5)[C@@H]4c4c(ccc5[nH]ncc45)N3S(=O)(=O)C3CC3)cc12 (stereo not given in full),11.3%,4.56% (active),17.4%,23.4%,30.3%,52.7%,18.8%,-38.8% (active),22.7%,0.763% (active)
COc1ccc(C/C(C)=C(/c2ccc(OCCN(C)C)cc2)c2ccc(OC(=O)NCc3ccccc3)cc2)cc1,-46% (active),32.9%,77.4%,92%,78.4%,81.4%,85.3%,63.9%,56.2%,77.2%
Cc1ccc(CNc2ccc3nc(CCC4CCCCC4)[nH]c3c2)cc1,12.8%,-24.6% (active),56.4%,57.8%,11%,60.3%,25.6%,28.6%,55.7%,40.4%
N#Cc1nc(-c2ccc(Cl)cc2)oc1S(=O)(=O)N1CCN(c2ccc(F)cc2)CC1,23.9%,88.4%,82.3%,108%,106%,98.3%,78.8%,108%,103%,101%
COc1ccc2c(c1)c(-c1nc(-c3c[nH]c4ccncc34)cs1)cn2C,-26% (active),-36.7% (active),-52.2% (active),-72.9% (active),-71.4% (active),106%,-83.8% (active),-90.5% (active),-48.3% (active),-52.8% (active)
COC12C=C/C(=C(/C(=O)OCc3ccncn3)C(=O)CCCCCCCCC3(OC)C=C/C(=C(/C(=O)OCc4ccncn4)C(=O)CCCCCCCC1)O3)O2,-15.6% (active),-22.3% (active),17.2%,-2.72% (active),12.2%,52.8%,-27.1% (active),-52.4% (active),38%,7.59% (active)
COc1ccc(Cc2cnc(NC(=O)c3cc(C)oc3C)s2)cc1,14.1%,51.9%,45.3%,53.6%,58.5%,49.1%,44.6%,15%,24.5%,20.6%
Cc1ccc2c(Cn3cc(CSc4nc5ccccc5o4)nn3)cc(=O)oc2c1,99.6%,100%,97.4%,116%,107%,81%,107%,115%,107%,99.3%
CCCNc1nc2ccccc2c2c1S(=O)(=O)c1ccc(Cl)cc1C2=O,8.34% (active),-10.2% (active),3.78% (active),8% (active),13.1%,32.2%,24.6%,-17% (active),7.32% (active),8.31% (active)
CCOC(=O)c1c(C(=O)c2cn(C)c3ccc(Br)cc23)c(-c2cn(C)c3ccc(Br)cc23)n(NC(=O)OC(C)(C)C)c1C,89.1% [100 µM],69.2% [100 µM],71.8% [100 µM],92.3% [100 µM],105% [100 µM],54.8% [100 µM],70.7% [100 µM],88.5% [100 µM],46.8% [100 µM],85.4% [100 µM]
O=S(=O)(Nc1ccc(Cl)c(C(F)(F)F)c1)c1ccc(-c2cnc(C3CC3)o2)cc1,3.51% (active),8.83% (active),5.21% (active),19.2%,25.7%,0.753% (active),24.3%,9.38% (active),-1.41% (active),2.96% (active)
